Screening results deposited in PubChem by National Center for Advancing Translational Sciences (NCATS).
Most compounds without a hit are left out; they make up all but 19% or so of the library.
IL1B secr inh: inhibitors of inflammasome signaling (IL-1 beta secretion); activity change, % at 57.5 µM; actives 4.7% (n = 360,000); THP-1 LPS/ATP IL-1B secretion, AlphaLISA, 16 h; hits give low values; in the data active = activity change below about -50%; inconclusive = mostly about -30% to -49%
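Secreted IL-1B measured by AlphaLISA bead assay after 16 h compound exposure of THP-1 cells; compounds (final up to 57.5 uM) added 1 h before LPS (250 ng/mL) and ATP (1.25 mM) stimulation; lower signal means less secretion.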
HT1080 IDH1KD tx: kills HT-1080 cells with IDH1 knockdown. HT-1080 IDH1 knockdown viability, ATP luminescence, 48 h. Potency, µM (top dose mostly 46.1 µM), for inactives: top-dose activity, negative = toxicity, most hits filed as cytotoxic. actives 2% (n = 360,000). AID 686971;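 also: potency is read from the fitted curve at half-maximal effect; 0% = DMSO wells and -100% = cell-free medium wells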
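IDH1KD HT-1080 cells, 750/well, RPMI + 5% FBS; compound pinned after 2 h settling; 48 h, 37 °C; CellTiter-Glo luminescence; % activity normalised to DMSO and no-cell wells; curves fitted, classed by r2 and efficacy.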
HT1080NT lethal: kills 2HG-producing HT-1080-NT fibrosarcoma cells | HT-1080-NT fibrosarcoma viability, CellTiter-Glo ATP luminescence, 48 h | Potency, µM (titrated, usually from 46.1 µM), without a hit: top-dose activity, negative = less viability, actives largely listed as cytotoxic | actives 1.6% (n = 360,000) | AID 686970;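 also: NT is the 2HG producing partner of a matched IDH1 knockdown line; potency is read from the fitted curve at half-maximal effect; 0% = DMSO-treated cells and -100% = media-only wells without cells; nearly all actives have a fitted effect of over 55% in size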
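750 cells/well, RPMI + 5% FBS; 2 h settle, compound pin-transfer, 48 h at 37 degrees C. CellTiter-Glo 10 min RT, luminescence. Normalized to DMSO and media-only wells.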
TDP1 cell CPT: growth inhibition of DT40 Tdp1-/-;hTDP1 cells with camptothecin (screen for TDP1 inhibitors) | chicken DT40 Tdp1-/-;hTDP1 cells + 20 nM CPT, ATP luminescence, 48 h | Potency, µM (doses to about 46.2 µM), for the others: at the highest dose activity change, negative = growth inhibition, actives largely listed as inhibitors | actives 12% (n = 420,000) | AID 686979; also: potency is read from the fitted curve at half-maximal effect; nearly all actives have a fitted effect of over 55% in size
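Chicken DT40 Tdp1-/- cells stably complemented with human TDP1 were seeded at 400 cells/well in medium containing 20 nM camptothecin, exposed to pin-transferred compounds, and grown at 37 °C for at least 48 hr. Viability was read as ATP luminescence.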
DT40 TDP1 no CPT: qHTS for Inhibitors of human tyrosyl-DNA phosphodiesterase 1 (TDP1): qHTS in cells in absence of CPT; Potency, µM (series often up to 46.2 µM), for the others: at the highest dose activity change, negative = growth inhibition, actives largely listed as inhibitors; actives 15% (n = 420,000); AID 686978, 2013; DT40 Tdp1-/- hTDP1 cells, no CPT, ATP luminescence, 48 h; also: potency is read from the fitted curve at half-maximal effect; nearly all actives have a fitted effect of over 55% in size
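Luminescent ATP content (CellTiter-Glo) served as the growth readout. Knockout chicken DT40 cells expressing human TDP1 were exposed to compounds without camptothecin for a minimum 48 hr at 37 °C.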
* hit, by the source's call; ? = inconclusive; nt = not tested or not shown; ! = not confirmed by another sample. Unless noted, calls follow the shape of the dose curve; as a rule, active = well fitted curve in the direction sought with a large enough effect; inconclusive = small, poorly fitted or top-dose-only effect, or another doubt; inactive = no such curve, though single readings can be large; an effect the other way counts as inactive or inconclusive. Unless noted, % is scaled to controls: 0 for no effect and ±100 for the full control effect.

SMILES | IL1B secr inh | HT1080 IDH1KD tx | HT1080NT lethal | TDP1 cell CPT | DT40 TDP1 no CPT
Cc1ccc(C(=O)N2C(=S)C(c3ccc(F)cc3)=NC23CCN(C)CC3)cc1 | -9 | 18µM* | ? | 5.2µM* | 4.6µM*
COCOCCn1cc(CN2CCS(=O)(=O)N(Cc3ccc(-c4cccc(CO)c4)cc3)C(CC(C)C)C2=O)nn1 (centres undefined) | 7 | 9% | 6% | ? | ?
Cc1cccc(C)c1NC(=O)CN(C)C(=O)CC1CC2CCC1C2 (centres undefined) | 7 | 14% | -4% | 8% | ?
CCCCOc1ccc(C2=NC(c3cccs3)=Nc3ccc(OC)cc3N2)cc1 | nt | nt | nt | -26% | ?
CCN(CC(=O)Nc1c(F)cccc1F)C(=O)CCN1C(=O)C2CC=CCC2C1=O (centres undefined) | 4 | 5% | ? | 14% | 8%
CCc1cccc(NC(=O)c2cnn(-c3ccccc3)c2C)c1 | ? | -1% | -16% | -18% | -25%
CCN(CC)C(=O)c1sc(NC(=O)c2cccc([N+](=O)[O-])c2)c(C#N)c1C | 2 | 4% | 9% | 21µM* | 16µM*
C[C@H]1CN([C@@H](C)CO)C(=O)CCCn2nncc2CO[C@@H]1CN(C)Cc1ccccc1C(F)(F)F | -11 | 0% | -5% | 18µM* | -21%
CCC1(C)Cc2c(c(=O)n(-c3ccccc3)c3ncnc(N)c23)CO1 (centres undefined) | 5 | 10% | 21% | 3% | -3%
Clc1cccc(OCCOCCN2CCNCC2)c1Cl | -22 | -26% | -19% | -18% | 23µM*
COc1ccc(CC(N)c2csc(NC(=O)Nc3ccccc3Cc3ccccc3)n2)cc1 (centres undefined) | -52* | ? | ? | 21µM* | 16µM*
CCOC(=O)CSc1nc2c(c(=O)[nH]1)C(C)(CC)Cc1ccccc1-2 (centres undefined) | 73 | 5.8µM* | ? | ? | 16µM*
O=C1Nc2c(Br)cccc2C1=O | 73 | -6% | -2% | 8.2µM* | 12µM*
N#CCC(=O)N/N=C/c1cn(Cc2ccccc2C#N)c2ccccc12 | 29 | 5% | -1% | 3% | -23%
Cc1ccc(OCc2nnc(SCC(=O)c3ccccc3)n2Cc2ccco2)cc1 | -9 | -22% | -23% | 23µM* | 18µM*
Cc1c(Cl)cccc1-n1ncc(C(=O)NCCN2CCN(C)CC2)c1C1CCN(C(=O)OC(C)(C)C)CC1 | nt | nt | nt | ? | 26µM*
CC(=O)Nc1ccc(NC(=O)c2oc3c(c2C)-c2nn(Cc4ccccc4Cl)cc2CC3)cc1 | nt | nt | nt | 8.2µM* | 18µM*
CC(=O)N1CCN(c2ccc([N+](=O)[O-])cc2)CC1 | 16 | 4% | -1% | 9% | -21%
CC(C)(C)c1ccc(C(=O)Nc2ccccc2C(=O)OCc2cc(=O)n3ccsc3n2)cc1 | nt | nt | nt | -6% | 2%
O=[N+]([O-])c1ccc(C2=Nn3c(Cn4nnc5ccccc54)nnc3SC2)cc1 | -9 | 5% | -4% | 21µM* | 16µM*
Nc1ccn([C@@H]2O[C@H](CNCc3ccc(N4CCNCC4)cc3)[C@@H](O)[C@H]2O)c(=O)n1 | 11 | -13% | 16% | -5% | -6%
C=CCC1(N(C(C)=O)c2ccccc2C)CCCCC1 | 5 | 9% | 3% | -1% | -18%
CCNc1ncc2nc(CCc3ccccc3)c(=O)n(Cc3ccc(F)cc3)c2n1 | nt | nt | nt | -10% | 1%
COCCn1c(C)cc(C(=O)COC(=O)c2ccc(S(=O)(=O)N(C)C)cc2)c1C | 14 | -4% | 1% | -7% | -3%
CC(C)NC(=O)c1ccc(CN2CCC(Cc3ccccc3)CC2)cc1 | -16 | 4% | 10% | -3% | -14%
Cc1ccc(-c2nnc(NCc3nc4ccccc4[nH]3)c3ccccc23)cc1S(=O)(=O)N(C)C | -3 | -15% | -11% | 10µM* | 23µM*
CCc1ccc(S(=O)(=O)Nc2ccc(-c3ccc(N4CCCC4)nn3)cc2)cc1 | nt | nt | nt | -22% | -15%
COc1c(OC(C)=O)c(=O)n2c3ccccc3c3ccnc1c32 | 11 | 1% | -22% | ? | ?
